Screening results (PubChem BioAssay)
Compounds with a hit are over-represented: about 1.4% of the library has one in this group of screens.
LEDGF integ inh: blocks HIV-1 LEDGF/p75-dependent DNA integration | TR-FRET IN-LEDGF/p75 DNA integration, Eu/Cy5 | inhibition, % at 3.7 µM | hit rate 0.64% among 370,000 | AID 743269;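 active = inhibition above the screen-wide mean plus 3 SD, cut at about 13% in these data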;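 note: signal is the Cy5 over europium emission ratio at 671 and 618 nm; 0% = plate median of compound wells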
MBD2 DNA inh: blocks human MBD2 binding to methylated DNA | TR-FRET, MBD2 binding to methylated oligonucleotide | hit rate 0.31% among 370,000 | inhibition, % at 4.4 µM; in the data active = inhibition above about 13%
Target sequence (Q9UBB5 whole entry, looked up): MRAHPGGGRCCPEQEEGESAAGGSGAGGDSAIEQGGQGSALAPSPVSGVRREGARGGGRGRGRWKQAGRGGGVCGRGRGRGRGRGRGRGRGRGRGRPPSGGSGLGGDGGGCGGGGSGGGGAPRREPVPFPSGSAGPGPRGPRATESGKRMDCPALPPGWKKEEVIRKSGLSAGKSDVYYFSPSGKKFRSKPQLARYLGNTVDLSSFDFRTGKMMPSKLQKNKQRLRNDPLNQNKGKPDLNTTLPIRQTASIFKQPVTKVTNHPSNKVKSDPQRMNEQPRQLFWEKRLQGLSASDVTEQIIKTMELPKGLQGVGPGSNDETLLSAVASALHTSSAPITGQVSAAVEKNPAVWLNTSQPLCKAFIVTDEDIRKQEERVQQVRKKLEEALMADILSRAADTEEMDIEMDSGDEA
UHRF1 MBD2 ctr: UHRF1 methyl-DNA binding inhibition; Q96T88; UHRF1 binding to methylated oligo, TR-FRET; inhibition, % at 4.4 µM; hit rate 0.75% among 370,000; AID 687016; in the data active = inhibition above about 21%;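 note: UHRF1 SRA domain binding a hemimethylated CpG hairpin DNA probe; 0% = median of test compound wells and 100% = reference inhibitor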
CASP6 VEID inh: blocks human caspase-6 cleavage activity | purified caspase-6, Z-VEID-R110 cleavage fluorescence | AID 686996 | inhibition, % at 12.5 µM | P55212 | hit rate 0.53% among 350,000;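 active = mean inhibition across replicates at least about 35%, with every replicate also reaching that limit, limit read from the data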;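 note: 0% = median of neutral control wells and 100% = no fluorescence left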
* marks the source's active call; other numbers are inactive results.

`CS(=O)(=O)c1ccc(Nc2nc(C(N)Cc3ccccc3)cs2)cc1` (configuration not stated) gave LEDGF integ inh 1, MBD2 DNA inh 0, UHRF1 MBD2 ctr 2 and CASP6 VEID inh -1.
Screening CCCCC1=CC2=CC(=O)C(C)(OC(=O)CC)C(=O)C2=CO1 (configuration not stated) returned LEDGF integ inh 6, MBD2 DNA inh -5, UHRF1 MBD2 ctr -1 and CASP6 VEID inh 9.
Cc1ccccc1SC1CCN(C(=O)C2CCC(=O)N(C3CC3)C2)CC1 (configuration not stated) was read as LEDGF integ inh -7, MBD2 DNA inh -8, UHRF1 MBD2 ctr -3 and CASP6 VEID inh -3.
`COc1cc(/C=N/NC(=O)c2cc(O)cc(O)c2)ccc1OC(=O)c1ccccc1` gave LEDGF integ inh 9, MBD2 DNA inh 10, UHRF1 MBD2 ctr 28* and CASP6 VEID inh 34.
`O=C(N/N=C/c1ccc([N+](=O)[O-])o1)c1ccccc1NS(=O)(=O)c1cccs1` gave LEDGF integ inh 6, MBD2 DNA inh -2, UHRF1 MBD2 ctr -5 and CASP6 VEID inh 40*.
C[C@@H]1CN([C@@H](C)CO)C(=O)Cc2cc(N(C)C)ccc2O[C@@H]1CN(C)Cc1ccccc1 was read as CASP6 VEID inh 35*.
Screening CCOC(=O)C1CCN(CC(=O)Nc2c(C(=O)OC)[nH]c3ccccc23)CC1 returned LEDGF integ inh -1, MBD2 DNA inh 5 and UHRF1 MBD2 ctr 1.
CC(C)=C1C(=O)NN(c2ccc(F)c(Cl)c2)C1=O was read as LEDGF integ inh 2, MBD2 DNA inh -2, UHRF1 MBD2 ctr -1 and CASP6 VEID inh 68*.
For CO[C@H]1CN(C)C(=O)c2ccc(NC(=O)C3CCCC3)cc2OC[C@@H](C)N(C(=O)CC2CC2)C[C@H]1C the results were CASP6 VEID inh -4.
For C[C@H]1CCCCO[C@@H](CN(C)S(=O)(=O)c2ccc(F)cc2)[C@@H](C)CN([C@@H](C)CO)C(=O)c2cc(NS(=O)(=O)c3ccc(Cl)cc3)ccc2O1 the results were CASP6 VEID inh 7.
C[C@H](CO)N1C[C@H](C)[C@@H](CN(C)S(=O)(=O)c2ccc(F)cc2)Oc2ccc(NS(C)(=O)=O)cc2CC1=O was read as CASP6 VEID inh 44*.
O=C1NN(c2ccccc2)C(=O)/C1=C/c1coc2ccccc2c1=O was read as LEDGF integ inh 8, MBD2 DNA inh 0 and UHRF1 MBD2 ctr 4.
`CCOc1ccccc1C(=O)NCC(=O)NNC(=O)c1cccs1` gave LEDGF integ inh 2, MBD2 DNA inh -1, UHRF1 MBD2 ctr 21* and CASP6 VEID inh 0.
For CCOC(=O)C1=C(C)N(C)C(C)=C(C(=O)OCC)C1c1ccc(Cl)cc1 the results were LEDGF integ inh -1, MBD2 DNA inh 6, UHRF1 MBD2 ctr 26* and CASP6 VEID inh 5.
`Nc1ccc2c(O)cc(S(=O)(=O)O)cc2c1` gave LEDGF integ inh 40*, MBD2 DNA inh 4, UHRF1 MBD2 ctr 21* and CASP6 VEID inh 77*.
Screening C=CC[C@H](CC(=O)NCCO)C(=O)N[C@H](C)COC(=O)[C@@H](CC=C)Cc1ccc(F)cc1 returned LEDGF integ inh -6, MBD2 DNA inh 3, UHRF1 MBD2 ctr 4 and CASP6 VEID inh -2.
C[C@H]1CN([C@@H](C)CO)C(=O)Cc2cc(NC(=O)NC3CCCCC3)ccc2O[C@H]1CN(C)Cc1ccc(-c2ccccc2)cc1 was read as CASP6 VEID inh 42*.
Screening NNC(=O)c1ccc(-c2ccccc2F)cc1 returned LEDGF integ inh -4, MBD2 DNA inh 2, UHRF1 MBD2 ctr -1 and CASP6 VEID inh 3.
`O=C(Cn1cc(C(F)(F)F)ccc1=O)N1CCCc2ccccc21` gave LEDGF integ inh -2, MBD2 DNA inh -1, UHRF1 MBD2 ctr 0 and CASP6 VEID inh -1.
CCOc1ccc(-c2n[nH]c(=S)n2Cc2ccccc2)cc1 was read as LEDGF integ inh -2, MBD2 DNA inh -2, UHRF1 MBD2 ctr 2 and CASP6 VEID inh 37*.
Screening O=C(N/N=C/c1ccc(-c2ccccc2[N+](=O)[O-])o1)c1cncc(Br)c1 returned LEDGF integ inh 0, MBD2 DNA inh 0 and UHRF1 MBD2 ctr -7.
`O=C(Nc1ccc2c(c1)[C@H]1C[C@H](CC(=O)N3CCCCC3)O[C@@H](CO)[C@H]1O2)Nc1ccccc1F` gave CASP6 VEID inh 36*.
`CCC12CN(C(=O)c3ccco3)CC(CC)(CN(C(=O)c3ccco3)C1)C2=O` gave LEDGF integ inh 1, MBD2 DNA inh 0, UHRF1 MBD2 ctr 2 and CASP6 VEID inh 55*.
Screening COc1ccc(Nc2nc3c(C)cccn3c(=O)c2C=O)cc1 returned LEDGF integ inh 1, MBD2 DNA inh 3, UHRF1 MBD2 ctr 0 and CASP6 VEID inh 0.
`Nc1sccc1C(=O)c1ccc(Cl)cc1` gave LEDGF integ inh 0, MBD2 DNA inh -7, UHRF1 MBD2 ctr 30* and CASP6 VEID inh 0.
Screening O=C(O)c1cccc(-n2cccc2/C=C2/NC(=O)N(Cc3ccccc3F)C2=O)c1 returned LEDGF integ inh 2, MBD2 DNA inh -6, UHRF1 MBD2 ctr 4 and CASP6 VEID inh 76*.
`CCc1nc2c(OCc3ccc(Cl)cc3)cccn2c1N(C=O)Cc1ccccc1` gave LEDGF integ inh -4, MBD2 DNA inh 0, UHRF1 MBD2 ctr 0 and CASP6 VEID inh 4.
`Cc1ccc(SCC(=O)NCc2ccccc2)cc1` gave LEDGF integ inh -6, MBD2 DNA inh 3, UHRF1 MBD2 ctr -1 and CASP6 VEID inh 0.
For CCCCCC(=O)NC(=S)Nc1ccccc1C(=O)OC the results were LEDGF integ inh 6, MBD2 DNA inh 12 and UHRF1 MBD2 ctr 24*.
For COc1ccccc1NC(=O)N1[C@H](CO)[C@H](c2ccccc2)[C@@H]1C#N the results were CASP6 VEID inh 2.
`C[C@@H]1CCCCO[C@H](CN(C)C(=O)Cc2ccccc2)[C@H](C)CN([C@@H](C)CO)C(=O)c2cc(NC(=O)Cc3ccccc3)ccc2O1` gave CASP6 VEID inh 1.
`Cc1ccc(C=C2C(=O)c3ccccc3C2=O)o1` gave LEDGF integ inh 8, MBD2 DNA inh -2 and UHRF1 MBD2 ctr 10.
Screening O=C(N/N=C/c1oc(O)c2ccccc12)c1ccccc1O returned LEDGF integ inh 0, MBD2 DNA inh 3, UHRF1 MBD2 ctr -2 and CASP6 VEID inh 37*.
`O=C(C[C@@H]1C=C[C@H](NS(=O)(=O)c2ccc(F)cc2)[C@@H](CO)O1)N1CCC(Cc2ccccc2)CC1` gave CASP6 VEID inh 0.
Screening N#C/C(=C/c1ccc(N2CCCCC2)o1)C(=O)Nc1ccc(Cl)cc1 returned LEDGF integ inh 2, MBD2 DNA inh -3 and UHRF1 MBD2 ctr 54*.
